Data reported in PubChem BioAssay AID1851 (National Center for Advancing Translational Sciences (NCATS), 2009).
In all, about 16,000 compounds went through this assay and about 2,600 (16%) were called active. Another 20% or so got no clear call; they are omitted. These entries were drawn from the full list. A number with no mark means an inactive call. Calls follow the shape of the dose curve; as a rule, active = well fitted curve in the direction sought with a large enough effect; inconclusive = small, poorly fitted or top-dose-only effect, or effect the other way; inactive = no such curve, though single readings can be large or run the other way.

These compounds were tested against Cytochrome P450 2D6 (Homo sapiens) (UniProt P10635) (assay: Cytochrome panel assay with activity outcomes). Details: recombinant CYP, pro-luciferin dealkylation, luminescence, p450-cyp2d6; series mostly up to 57.1 µM; activity, negative = inhibition: at the top concentration.
Chain of Cytochrome P450 2D6 (Homo sapiens) (P10635 whole entry, looked up): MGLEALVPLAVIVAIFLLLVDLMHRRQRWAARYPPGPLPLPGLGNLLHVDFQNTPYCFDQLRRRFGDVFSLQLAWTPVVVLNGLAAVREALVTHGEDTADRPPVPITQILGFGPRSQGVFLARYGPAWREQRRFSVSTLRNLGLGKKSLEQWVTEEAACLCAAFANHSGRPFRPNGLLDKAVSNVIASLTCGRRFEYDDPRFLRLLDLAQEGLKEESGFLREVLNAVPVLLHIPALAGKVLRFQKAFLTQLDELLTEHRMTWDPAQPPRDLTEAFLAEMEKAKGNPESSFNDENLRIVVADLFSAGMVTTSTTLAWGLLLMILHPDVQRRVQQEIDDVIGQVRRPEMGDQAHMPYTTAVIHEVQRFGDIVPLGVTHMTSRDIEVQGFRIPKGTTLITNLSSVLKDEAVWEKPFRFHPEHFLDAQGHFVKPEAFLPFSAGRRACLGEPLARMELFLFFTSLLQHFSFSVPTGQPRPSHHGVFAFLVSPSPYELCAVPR
% is scaled to controls: 0 for no effect and ±100 for the full control effect.

Compound | activity, negative = inhibition | AC50
Oc1c(CN2CCOCC2)cc(-c2ccccc2)cc1CN1CCOCC1 | – | 12.6 µM (active)
COC(=O)C1C(O)=C(C=NCc2ccccc2)C(=O)CC1(C)C (configuration not stated) | 3.16% | –
COCCCNC(=O)C(=O)N/N=C/c1ccc(OCC(=O)Nc2cccc(Cl)c2C)c(OC)c1 | 11% | –
O=C(O)/C=C(/C(=O)O)[C@]12CCN3CC4=CCO[C@@H]5CC(=O)N[C@@H]1[C@H]5[C@H]4C[C@H]32 | -1.84% [at 11.4 µM] | –
CCOC(=O)c1ccccc1OCc1cc(/C=N/n2cnnc2)ccc1OC | -11.9% | –
O=c1c(-c2ccccc2)nc2cnc(Oc3cccc(Cl)c3)nc2n1C1CC1 | -7.95% | –
COc1ccc(COC(=O)N/N=C2/C[C@@H](O)[C@@H](O)[C@@H]3[C@@H]4C(=O)N([C@@H](C)c5ccccc5)C(=O)[C@H]4CC[C@@H]23)cc1 | -8.23% [at 11.4 µM] | –
C[C@@H](c1ccccc1)N1C(=O)[C@H]2[C@H]3[C@H](O)[C@H](O)C/C(=N/OC[C@@H](O)COCc4ccco4)[C@@H]3CC[C@@H]2C1=O | 3.23% [at 11.4 µM] | –
O=C(NNS(=O)(=O)c1ccc(Cl)cc1)NC1CCCCC1 | -0.568% | –
CCOC(=O)C(NC(=O)CC)(Nc1sc2c(c1C(=O)OC)CCN(C)C2)C(F)(F)F (configuration not stated) | -1.69% | –
COc1ccc(-c2cc(C(F)(F)F)nc(SCc3cccc(C(=O)O)c3)n2)cc1 | 22.7% | –
N[C@@H](CSS(=O)(=O)O)C(=O)O | -1.36% | –
Cc1ccccc1-n1c(=O)cc(N2CC(C)OC(C)C2)[nH]c1=O (configuration not stated) | -2.9% | –
Cc1ccccc1-n1ncc2c(SCC(=O)N3c4ccccc4CC3C)ncnc21 (configuration not stated) | -4.18% | –
O=c1nc(N2CCCCCC2)nc(N2CCCCCC2)[nH]1 | -8.94% | –
O[C@@H]1[C@@H](OCc2ccccc2)OC[C@H](O)[C@@H]1O | 0.194% [at 11.4 µM] | –
CC(=O)OC[C@@H]1O[C@H](CCO/N=C(\C)CCN2CCc3nc(-c4ccccc4)c(-c4ccccc4)cc3C2)C=C[C@@H]1OC(C)=O | -10.6% [at 11.4 µM] | –
O=C(CSc1nnc(Cn2nnc3ccccc32)o1)Nc1cccc(Cl)c1 | – | 12.6 µM (active)
CCN1CCN(C(c2ccccn2)c2c(NC(=O)c3ccccc3)sc(C)c2C)CC1 (configuration not stated) | – | 14.1 µM (active)
Cc1cccc(OCCCC(=O)Nc2ccc(N3CCCCC3)cc2)c1 | – | 0.891 µM (active)
CCC/C=C(\CCC)C(NS(=O)(=O)c1cccc2cccnc12)c1ccc(-c2ccccc2)cc1 (configuration not stated) | 3.7% | –
CC(C)C(=O)Nc1ccc(NC(=O)c2cccnc2)cn1 | -0.795% | –
N#Cc1cccc(-c2cncnc2NCc2cccnc2)c1 | -9.2% | –
COc1ccc(NC(=O)CN(C)S(=O)(=O)c2ccc(Cl)cc2)c([N+](=O)[O-])c1 | -19.3% | –
Cc1ccc(S(=O)(=O)N(CCCN2CCCC2=O)Cc2cc3c(C)ccc(C)c3[nH]c2=O)cc1 | – | 14.1 µM (active)

Compound | activity, negative = inhibition | AC50
NC(=O)C1CCN(C(=O)OCc2ccccc2)CC1 | 8.02% | –
Cc1ccc(Cn2cccc(NC(=O)NC3CCCCC3)c2=O)cc1 | -7.79% | –
Cc1noc(C)c1-c1cc(NCc2ccccc2)ncn1 | -7.96% | –
CCc1sc(N(C(=O)Cc2ccccc2)c2cccc(F)c2)nc1-c1ccc(C)cc1 | 3.54% | –
COc1ccc(NC(=O)N2CC3(CCN(S(=O)(=O)c4ccccc4)CC3)C2)cc1 | -4.48% | –
COCCNc1nc(-c2ccccc2CN(C)C)nc2ccccc12 | – | 12.6 µM (active)
CC(C)OC(=O)CN1CCN(C2c3ccccc3-c3ccccc32)CC1 | – | 0.251 µM (active)
Cc1cc(C)n(C(=O)CCCCCCCCC(=O)n2nc(C)cc2C)n1 | -12.3% | –
N#Cc1cccc(NC(=O)N2CC[C@@]3(CCCNC3)C2)c1 | -13.4% | –
COC(=O)[C@@]1(Cc2ccc(OC)cc2)[C@@H]2[C@@H](CC(=O)[C@H]2CC(=O)C(=O)N2CCCC2)CN1C(=O)c1ccccc1 | -5.43% | –
Cc1ccc(-c2nnc(N(C)C(=O)c3cccnc3)s2)cc1 | -8.87% | –
CC(=O)N1CCC[C@@]2(CCN(c3ccccc3)C2)C1 | -6.82% | –
Cc1nc(/N=C(\N)Nc2ccccc2)nc2ccccc12 | -12.1% | –
O=c1c(-c2ccc(F)cc2)nc2cnc(N3CCOCC3)nc2n1Cc1cccs1 | -3.77% | –
Cc1oc(C(C)(C)C)cc1C(=O)Nc1cccc(/C=C/C(=O)O)c1 | 11.9% | –
CN(C)c1ccc(-c2nc(N(C)Cc3ccco3)c3ccccc3n2)cc1 | – | 12.6 µM (active)
CC(C)c1ccc(CNc2cc(N3CCCC3)ccc2[N+](=O)[O-])cc1 | -12.9% | –
O=c1c2ccc(Cl)cc2nc(-c2cccc(C(F)(F)F)c2)n1O | -2.94% | –
CCC(CC)C(=O)c1c[nH]c(C(=O)NCCc2ccccn2)c1 | 4.03% | –
Cc1ccc(OCCNC(=O)c2cc(-n3cnnc3)ccc2Cl)cc1C | 29.2% | –
O=C(c1ccco1)N1CCC2(CC1)CN(c1cccc(-c3ccccc3)c1)C2 | -7.16% | –
COC(=O)C/C=C\[C@@H](C)[C@@H](/C=N\OC[C@@H](C)[C@H](OCc1ccccc1)C(C)C)OC | -9.09% [at 11.4 µM] | –
CCCOc1ccc(C(=O)NNC(=S)NC(=O)c2cc(-c3ccccc3)nc3ccccc23)cc1 | 3.87% | –
CCOC(=O)C1=C(O)C(Nc2nccs2)(C(F)(F)F)N=C1C (configuration not stated) | -6.02% | –
O/N=C/c1cc(Cl)ccc1OCc1cccc2ccccc12 | – | 15.8 µM (active)

Compound | activity, negative = inhibition | AC50
CC[C@@H]1CC(=O)N(SC[C@H](N)C(=O)O)C1=O | 7.85% [at 11.4 µM] | –
COCCCNC(=O)C1CC(=O)N(CCc2ccc(OC)c(OC)c2)C1 (configuration not stated) | 10.7% | –
CNc1cc(-c2c(C)noc2C)ncn1 | 0.677% | –
CN[C@@H]1[C@H](O[C@@H]2O[C@H](CO)[C@@H](N)[C@H](O)[C@@H]2O)O[C@H]2C[C@@H](N)[C@@H](O[C@H]3[C@@H](O)[C@H](O)[C@H](N)C[C@@H]3N)O[C@H]2[C@H]1O | 5.28% [at 25.6 µM] | –
Cc1ccc(CS(=O)(=O)Cc2ccc(C(=O)NCC3CCCO3)o2)cc1 (configuration not stated) | -6.61% | –
O=C(O)c1[nH]c2c([N+](=O)[O-])cc([N+](=O)[O-])cc2c1C(=O)O | 11.1% [at 11.4 µM] | –
CC(CC(=O)Nc1ccc(Cl)c([N+](=O)[O-])c1)c1ccccc1 (configuration not stated) | – | 0.447 µM (active)
C[C@@H](C(=O)O)c1ccc(C[C@@H]2CCCC2=O)cc1 | 17.2% | –
CCOC(=O)c1c(C)[nH]c(C)c1C(=O)COC(=O)c1ccc(S(=O)(=O)N(CC)CC)cc1 | – | 28.2 µM (active)
COCC(=O)N1CCC[C@@]2(CCN(C(c3ccccc3)c3ccccc3)C2)C1 | – | 6.31 µM (active)
CNc1ncncc1-c1ccc(C(=O)N(C)C)cc1 | -12.6% | –
COc1ccc(-c2noc(N(C)CC(=O)Nc3cccc(C(F)(F)F)c3)n2)cc1 | – | 35.5 µM (active)
COc1ccc(Oc2ncc3nc(C)c(=O)n(-c4ccc(OC)cc4)c3n2)cc1 | -5.24% | –
Oc1ccccc1C1Nc2cccc3cccc(c23)N1 | – | 10 µM (active)
Cc1ccc[n+](CC(=O)c2cc3ccccc3oc2=O)c1 | -26% | –
COCCn1c(=O)c(C)nc2cnc(Oc3ccc(OC)cc3)nc21 | -8.18% | –
COc1ccc(N(C(=O)COc2ccccc2OC)S(=O)(=O)c2ccc(C)cc2)cc1 | -20.5% | –
C[N+](C)(C)c1ncnc2c1ncn2[C@@H]1CCCCO1 | -6.66% [at 11.4 µM] | –
C/C(CCC(=O)OC[C@@H]1O[C@H](C#Cc2ccccc2)C=C[C@@H]1Oc1ccc(C)cc1)=N/O[C@@H](C)CN1CCCc2nc(C)c(C)cc21 | – | 3.16 µM (active)
N#C/C(=C/N1CCOCC1)c1ccccc1 | -8.97% | –
CSc1nc(Sc2cccc(Cl)c2)c2ccccc2n1 | -0.0132% | –
Cn1nc(C(F)(F)F)c(/C=N/OCc2c(Cl)cccc2Cl)c1Cl | -4.38% | –
O=C1[C@@H]2[C@H]3[C@H](O)[C@H](O)C/C(=N/OCc4ccccc4)[C@H]3CC[C@H]2C(=O)N1c1ccc(F)cc1F | -7.87% [at 11.4 µM] | –
COC(=O)c1[nH]c2cccc(OC)c2c1NC(=O)CN(C)CC1OCCO1 | 4.53% | –
CCOc1ccc(N=C2NC(=O)C(CC(=O)O)S2)cc1 (configuration not stated) | -2.86% | –

Compound | activity, negative = inhibition | AC50
COCCNC(=O)Cn1cnc2ccc(S(=O)(=O)N3CCC(C)CC3)cc2c1=O | 30.8% | –
Cc1ccc(C(=O)Nc2ccccc2Oc2ccccc2)cc1[N+](=O)[O-] | -27% | –
CSCC[C@H](NC(=O)c1nn(C)c(=O)c2ccccc12)c1nc2ccccc2[nH]1 | -14.5% | –
COc1ccc(CNC(=O)C2CC(c3cccc([N+](=O)[O-])c3)=NO2)cc1 (configuration not stated) | – | 5.01 µM (active)
Cc1cccc(NC(=S)NNC(=O)CCn2cc(C)cn2)c1 | -3.85% | –
CC(=O)OCC(=O)[C@]12OC(C)(C)O[C@@H]1C[C@H]1[C@H]3CC=C4C[C@@H](O)CC[C@]4(C)[C@H]3CC[C@]12C | 25.3% [at 11.4 µM] | –
CC(C)[C@H](CO)Nc1nc(Nc2ccc(C(=O)O)c(Cl)c2)c2ncn(C(C)C)c2n1 | 2.31% | –
O=C(Nc1cccc(F)c1)N1CCCC2(CCNCC2)C1 | -13.8% | –
CC(C)Sc1cc(N2CCCC2)nc(-c2ccc(F)cc2)n1 | -3.37% | –
COc1cc(/C=C\c2ccc(OC)cc2OC)cc(OC)c1 | 4.63% | –
COc1cccc(C(c2c(C)[nH]n(-c3ccccc3)c2=O)c2c(C)[nH]n(-c3ccccc3)c2=O)c1O | 1.65% | –
Cc1[nH]n(-c2ccccc2)c(=O)c1CCOC(=O)c1cccc(C(F)(F)F)c1 | -23.9% | –
CCS(=O)(=O)N1CCC(C(=O)NCc2ccco2)CC1 | 0.127% | –
O=C(Nc1ccccc1)N1CCCC(c2nc(-c3ccc(F)cc3)no2)C1 (configuration not stated) | -28.6% | –
COC(=O)[C@@]1(Cc2ccc(OC)cc2)[C@H]2c3cc(C(=O)N4CCCC4)n(CCc4c[nH]c5cc(F)ccc45)c3C[C@H]2CN1C(=O)c1ccccc1 | 0.678% | –
CCc1nc(N2CCC3(CC2)OCCO3)c2nnn(Cc3ccccc3Cl)c2n1 | -15.5% | –
O=C(O)/C(=C\c1ccccc1)c1ccccc1 | -2.29% [at 11.4 µM] | –
CN(C)CCCNc1c(C(=O)O)cnc2c1cnn2C | 6.96% | –
O=C(CCC(=O)Nc1ccccc1)NNC(=O)c1cccs1 | 11.3% | –
CN1CCN(CCCBr)CC1 | 3.38% [at 11.4 µM] | –
O=C(O)CCCCCCCC(=O)O | 2.09% | –
CN1CCN(c2ncc3nc(-c4cccc(C#N)c4)c(=O)n(C)c3n2)CC1 | -2% | –
